Key:
[1] = test system: Vero E6 infected with SARS-CoV-2; test: morphology score (similarity to uninfected cells); higher = more like uninfected cells; details: 24 h
[2] = test system: Vero E6 infected with SARS-CoV-2; test: SARS-CoV-2 infection rate relative to infected DMSO; higher = more infection, active = 60 or less; details: 24 h

**Q.** Which results are given for CC(C)(C)Nc1nc(Nc2ccc(C(N)=O)cc2)cc(N)c1C#N (0.833333 µM)?
**A.** morphology score [1]: 0.029; SARS-CoV-2 infection rate [2]: 106% (inactive)

**Q.** Which results are given for CCN(CCCc1ccccc1)CCCc1ccccc1 [alverine] (10 µM)?
**A.** morphology score [1]: 0.397; SARS-CoV-2 infection rate [2]: 62% (inactive)

**Q.** For COc1cc(C(=S)N2CCOCC2)cc(OC)c1OC [sulmetozine] (10 µM), which morphology score [1] is on record?
**A.** 0.0452

**Q.** What about the SARS-CoV-2 infection rate [2] of the same compound?
**A.** 106% (inactive)

**Q.** For CC(C)C[C@H](NC(=O)CNC(=O)c1cc(Cl)ccc1Cl)B1OC(=O)C(CC(=O)O)(CC(=O)O)O1 (0.833333 µM), which morphology score [1] is on record?
**A.** -0.0464

**Q.** What about the SARS-CoV-2 infection rate [2] of the same compound?
**A.** 108% (inactive)

**Q.** What does the source list for CC1(C)CC[C@]2(NC(=O)C(C)(F)F)CC[C@]3(C)[C@H](C(=O)C=C4[C@@]5(C)C=C(C#N)C(=O)C(C)(C)[C@@H]5CC[C@]43C)[C@@H]2C1 [Omaveloxolone (RTA-408)] (10 µM)?
**A.** morphology score [1]: -0.212; SARS-CoV-2 infection rate [2]: 112% (inactive)

**Q.** With CCc1cc2c(cc1N1CCC(N3CCOCC3)CC1)C(C)(C)c1[nH]c3cc(C#N)ccc3c1C2=O [alectinib] (10 µM) as the compound, how does the morphology score [1] read?
**A.** 0.135

**Q.** What about the SARS-CoV-2 infection rate [2] of the same compound?
**A.** 106% (inactive)

**Q.** Which results are given for CC(N)Cc1c[nH]c2ccc(OCc3cccs3)cc12 (configuration not stated) (10 µM)?
**A.** morphology score [1]: 0.0586; SARS-CoV-2 infection rate [2]: 90% (inactive)

**Q.** What does the source list for O=C(N/N=C/c1ccc([N+](=O)[O-])o1)c1cc([N+](=O)[O-])cc([N+](=O)[O-])c1O [nifursol] (10 µM)?
**A.** morphology score [1]: 0.0974; SARS-CoV-2 infection rate [2]: 111% (inactive)

**Q.** How did the morphology score [1] turn out when CN(C)C/C=C/C(=O)Nc1ccc(C(=O)Nc2cccc(Nc3ncc(Cl)c(-c4c[nH]c5ccccc45)n3)c2)cc1 (10 µM) was run?
**A.** -0.108

**Q.** What about the SARS-CoV-2 infection rate [2] of the same compound?
**A.** 94% (inactive)

**Q.** How did the morphology score [1] turn out when CO[C@@]12[C@H](COC(N)=O)C3=C(C(=O)C(C)=C(N)C3=O)N1C[C@@H]1N[C@@H]12 [mitomycin-C] (10 µM) was run?
**A.** 0.101

**Q.** And the SARS-CoV-2 infection rate [2]?
**A.** 104% (inactive)

**Q.** What does the source list for CNC(=O)[C@H]1O[C@@H](n2cnc3c(NCc4cccc(I)c4)ncnc32)[C@H](O)[C@@H]1O (10 µM)?
**A.** morphology score [1]: 0.156; SARS-CoV-2 infection rate [2]: 100% (inactive)

**Q.** What does the source list for Cc1cc(Oc2ccc3nc(COc4ccc(CC5SC(=O)NC5=O)cc4)n(C)c3c2)cc(C)c1N (configuration not stated) [efatutazone] (10 µM)?
**A.** morphology score [1]: 0.36; SARS-CoV-2 infection rate [2]: 93.5% (inactive)

**Q.** With C[C@H](Nc1ncnc2[nH]cnc12)c1cc2ccc(F)cc2nc1-c1ccccn1 (10 µM) as the compound, how does the morphology score [1] read?
**A.** 0.0578

**Q.** And the SARS-CoV-2 infection rate [2]?
**A.** 114% (inactive)

**Q.** Which results are given for O=S(=O)(c1ccccc1)c1cnc2c(N3CCNCC3)cccc2c1 (10 µM)?
**A.** morphology score [1]: -0.0691; SARS-CoV-2 infection rate [2]: 106% (inactive)

**Q.** Which morphology score [1] does the source give for CCCCc1nc(C)c(CC(=S)N(C)C)c(=O)n1Cc1ccc(-c2ccccc2-c2nnn[nH]2)cc1 [fimasartan] (10 µM) here?
**A.** 0.0951

**Q.** What about the SARS-CoV-2 infection rate [2] of the same compound?
**A.** 112% (inactive)

**Q.** For c1ccc(Cn2c(-c3ccc(OC[C@H](C4CCNCC4)n4c(-c5ccccc5)nc5ccccc54)cc3)nc3ccccc32)cc1 [deltarasin] (0.833333 µM), which morphology score [1] is on record?
**A.** 0.147

**Q.** What about the SARS-CoV-2 infection rate [2] of the same compound?
**A.** 96% (inactive)

**Q.** OCC(O)CN1CCN(c2ccccc2)CC1 (configuration not stated) [dropropizine] (10 µM) was tested. Which morphology score [1] did it give?
**A.** 0.106

**Q.** What about the SARS-CoV-2 infection rate [2] of the same compound?
**A.** 103% (inactive)

**Q.** Which morphology score [1] does the source give for NCCNCCNCCN [trientine] (10 µM) here?
**A.** -0.00487

**Q.** And the SARS-CoV-2 infection rate [2]?
**A.** 106% (inactive)

**Q.** For CCCCC/C=C\C/C=C\CCCCCCCC(=O)NCCCC(=O)O [GABA-linoleamide] (10 µM), which morphology score [1] is on record?
**A.** 0.105

**Q.** What about the SARS-CoV-2 infection rate [2] of the same compound?
**A.** 97.5% (inactive)

**Q.** For CCc1ccc(/C=C/C(=O)Nc2ccc(C(C)=O)cc2)o1 [heclin] (10 µM), which morphology score [1] is on record?
**A.** 0.263

**Q.** And the SARS-CoV-2 infection rate [2]?
**A.** 77% (inactive)

**Q.** How did the morphology score [1] turn out when C=CC1=C(C)C2=CC3=NC(=C(CC(=O)O)C4=NC(=C(C)C4=C(O)O)C=c4[nH]c(c(C)c4CC)=CC1=N2)C(CCC(=O)O)C3C (configuration not stated) [chlorophyllin] (10 µM) was run?
**A.** 0.148

**Q.** What about the SARS-CoV-2 infection rate [2] of the same compound?
**A.** 94% (inactive)

**Q.** C#C[C@]1(OC(C)=O)CC[C@H]2[C@@H]3CCC4=CC(=NO)CC[C@@H]4[C@H]3CC[C@@]21CC (mixture of isomers) [norgestimate] (10 µM) was tested. Which morphology score [1] did it give?
**A.** 0.111

**Q.** And the SARS-CoV-2 infection rate [2]?
**A.** 108% (inactive)

**Q.** What does the source list for CN(C)CCCCC(=O)Nc1ccc(NC(=S)NC(=O)c2ccc(C(C)(C)C)cc2)cc1 [tenovin-6] (0.833333 µM)?
**A.** morphology score [1]: -0.102; SARS-CoV-2 infection rate [2]: 86% (inactive)

**Q.** With Cc1ncc(CN2CC=C(c3ccccc3)CC2)c(N)n1 (10 µM) as the compound, how does the morphology score [1] read?
**A.** 0.0617

**Q.** What about the SARS-CoV-2 infection rate [2] of the same compound?
**A.** 108% (inactive)

**Q.** Which results are given for OC[C@H]1O[C@@H](O[C@@H]2[C@@H](CO)OC(O)(CO)[C@H]2O)[C@H](O)[C@@H](O)[C@H]1O (mixture of isomers) [lactulose] (10 µM)?
**A.** morphology score [1]: -0.0368; SARS-CoV-2 infection rate [2]: 97.5% (inactive)

**Q.** OCCN1CCN(CC/C=C2/c3ccccc3Sc3ccc(C(F)(F)F)cc32)CC1 [flupentixol] (10 µM) was tested. Which morphology score [1] did it give?
**A.** 0.506

**Q.** What about the SARS-CoV-2 infection rate [2] of the same compound?
**A.** 79% (inactive)
